Inconclusive results are not listed. Where a call stands in place of a potency, no number is given. The source made the active and inactive calls. Calls come from the whole dose curve; as a rule, active = well fitted inhibition curve with a large enough effect; inconclusive = small, poorly fitted or top-dose-only effect; inactive = flat fitted curve, though single readings scatter.
Assay: Counterscreen Assay for Enhancers of SMN2 Splice Variant Expression: Modulation of SMN1 Expression
Conditions: HEK293 SMN1-luciferase reporter, luminescence, 30-36 h; series mostly up to 22.8 µM
Source text: NIH Chemical Genomics Center [NCGC] NIH Molecular Libraries Probe Production centers Network [MLPCN] MLPCN Grant: R03 MH084179-01 Assay Submitter (PI): Elliot Androphy NCGC Assay Overview: Spinal muscular atrophy (SMA) is caused by insufficient levels of the survival motor neuron protein SMN. The SMN locus on chromosome 5q13 contains two inverted copies of SMN called SMN1 and SMN2 which are 99% identical at the amino acid level. SMN1 is a fully functional protein and SMN2 skips exon 7 90% of the time. Skipping of exon 7 produces non-functional protein product. 10% of the SMN2 protein includes exon 7 and is fully functional. In the SMA disease state, mutations in the SMN1 locus are the cause of the disease state. Because only 10% of SMN2 is of the fully functional form, it is not sufficient to overcome the deficiency produced by the loss of the SMN1 product. A therapy that either increase the amount of SMN2 product made or to increase the inclusion of exon 7 has been proposed for the treatment of SMA. We have designed an assay to identify small molecules that can increase the amount of functional SMN2 product by appending a luciferase reporter gene after the native SMN2 gene, such that inclusion of exon 7 in the expressed product places the luciferase sequence in frame, thus generating functional luciferase enzyme. As a counterscreen for nonspecific modulators of expression, we have run compounds through a similar assay that measures expression of an SMN1-luciferase chimera.
NCGC Assay Protocol Summary: This screen utilizes a luciferase reporter gene assay, combining the promoter with the major portion of the native SMN1 cDNA (exons 1 -7, intron 8 , exon 8 fused to luciferase) stably expressed in HEK293 cells. Compounds that increase luciferase signal presumably enhance expression of the functional SMN1 splice variant. Passaging media contained DMEM w/ glutamax (+phenol red) 10% FCS, 1x pen/strep, 200 ug/ml hygro, 1x sodium pyruvate. Assay media contained DMEM w/ glutamax (-phenol red) 10% FCS, 1x pen strep, 1x pyruvate Sequence, Parameter, Value, Description (1) Cells, 5 uL, 2000 cells/well, 1536 TC treated White solid bottom plate (2) Time, 10-12 hours, 37C 5% CO2 (3) Compound, 23 nl, MLSMR Library (4) Control Compound, 23 nL, Sodium butyrate st 4.5mM (final) conc (5) Time, 30-36 hours, 37C 5% CO2 (6) Reagent, 3 ul, One Glo (TM) from Promega (7) Time, 5-15 minutes, Room temp (8) Detector, Viewlux: luminescent read, 60 second integration, high speed 2x binning Keywords: Spinal muscular atrophy, SMA, SMN2, high throughput screening, MLSMR, MLPCN, NIH Roadmap, qHTS and NCGC
With `COCCCN1C(=O)C(=O)/C(=C(/O)c2ccc3c(c2)CC(C)O3)C1c1cccnc1` (stereo not drawn) the Potency was “inactive”. For `O=C(NCc1cccs1)C(=O)NCC1OCCCN1S(=O)(=O)c1ccccc1` (stereo not drawn), the Potency was “inactive”. With `NC(=O)N1c2ccccc2C=Cc2ccccc21` the Potency was “inactive”. With `Clc1nc(NCC2CCCO2)c2[nH]cnc2n1` (stereo not drawn) the Potency was “inactive”. For `Cc1ccc(-c2nnc(-c3ccccc3)c(-c3ccccc3)n2)cc1`, the Potency was “inactive”. With `COc1cccc(NC(=O)CSc2nc3ccccc3nc2N2CCOCC2)c1` the Potency was 5.01 µM (active). For `Clc1nc(NCc2ccco2)c2[nH]cnc2n1`, the Potency was “inactive”. With `COc1nc(-c2ccc(Cl)cc2)nnc1C` the Potency was “inactive”. With `Cn1c(C(=O)NCc2cccs2)cc2oc3ccccc3c21` the Potency was 3.16 µM (active). For `COc1nc(-c2ccccc2)nnc1-c1ccccc1`, the Potency was “inactive”. In the case of `CN(C)CCCN(C(=O)c1cccs1)c1nc(-c2ccccc2)cs1`, the Potency is reported as “inactive”. In the case of `Brc1nc2ncnc(NCc3ccco3)c2[nH]1`, the Potency is reported as “inactive”. With `NC(=O)C1(N2CCCCC2)CCN(c2nc(-c3ccccc3)cs2)CC1` the Potency was “inactive”. For `O=c1[nH]c(=O)n(C2CCCO2)cc1Br` (stereo not drawn), the Potency was “inactive”. With `OCCCNc1nc(-c2ccc(Cl)cc2)nnc1-c1ccccc1` the Potency was “inactive”. In the case of `O=C(NCCc1cn2ccsc2n1)c1cccs1`, the Potency is reported as “inactive”. With `Nc1ccccc1-c1nnn(CC(=O)N2CCCc3ccccc32)n1` the Potency was “inactive”. For `c1coc(CNc2ncnc3nc[nH]c23)c1`, the Potency was “inactive”. With `Fc1ccc(Oc2nc(-c3ccccc3)nnc2C(F)(F)F)cc1` the Potency was “inactive”. For `FC(F)(F)c1cccc(Oc2nc(-c3ccccc3)nnc2C(F)(F)F)c1`, the Potency was “inactive”. With `COc1ccc(-c2csc(N3CCC(c4ccccc4)CC3)n2)cc1` the Potency was “inactive”. In the case of `CCCc1sc(N2CCCC(C(N)=O)C2)nc1-c1ccccc1` (stereo not drawn), the Potency is reported as “inactive”. With `O=[N+]([O-])c1ccc(-c2nnc(-c3ccccc3)c(N3CCOCC3)n2)cc1` the Potency was “inactive”.

From PubChem BioAssay AID1739 (National Center for Advancing Translational Sciences (NCATS), 2009)
